Laboratory results taken from PubChem BioAssay (EPA / NIEHS).
Several values for one entry are separate records, joined by “and”; a condition that tells them apart may be missing. Equal values may be shown once. Some compounds were tested as several samples or in several runs, with calls that do not always agree. Activity calls are given as the source filed them. Rule for the calls: active = hit-call score of the fitted dose curve at least 0.9, where 1 is the maximum; inactive = score below 0.9.

Legend:
[1] = read-out: Monocyte Chemoattractant Protein-1 (MCP1), CCL2 (gene 6347); assay: BSK_LPS_MCP1: BioMAP Diversity Plus: LPS Assay for Monocyte Chemoattractant Protein-1 (MCP1) Biomarker Activity (AID 2283081); conditions: primary human HUVEC with PBMC; actives raise or lower the signal;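 for AC50: co-culture stimulated with LPS; secreted MCP-1 protein quantified by ELISA in culture supernatant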
Method in brief: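 Secreted MCP-1 read by ELISA at 24 h post-dosing in an LPS-activated co-culture of endothelial cells with peripheral blood mononuclear cells. Fits run in both directions, DMSO as baseline; parallel SRB staining tracks overt cytotoxicity.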

[2] = BSK_LPS_PGE2: BioMAP Diversity Plus: LPS Assay for Prostaglandin E2 (PGE2) Biomarker Activity (AID 2283082); conditions: primary human HUVEC with PBMC; actives raise or lower the signal;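 for AC50: secreted prostaglandin E2 measured by ELISA in LPS-stimulated co-culture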
Method in brief: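 Primary human endothelial cells and blood mononuclear cells, co-cultured with LPS, receive test chemical; PGE2 ELISA follows at 24 h, with SRB-stained parallel cultures flagging cytotoxicity.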

[3] = read-out: Macrophage colony-stimulating factor (MCSF), CSF1 (gene 1435); assay: BSK_LPS_MCSF: BioMAP Diversity Plus: LPS Assay for Macrophage colony-stimulating factor (MCSF) Biomarker Activity (AID 2283083); conditions: primary human HUVEC with PBMC; actives raise or lower the signal
Method in brief: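 Bidirectional fitting against DMSO was applied to M-CSF levels read by ELISA at 24 h post-dose. The system pairs human umbilical vein endothelium with peripheral blood mononuclear cells; parallel SRB staining tracked cytotoxicity.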

[4] = read-out: Tissue Factor, F3 (gene 2152); assay: BSK_LPS_TissueFactor: BioMAP Diversity Plus: LPS Assay for Tissue Factor Biomarker Activity (AID 2283084); conditions: primary human HUVEC with PBMC; actives raise or lower the signal
Method in brief: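 Compound was added to an endothelial cell/PBMC co-culture, and after 24 h tissue factor (CD142) was read by ELISA. Gain or loss of signal was fitted against a DMSO baseline, and parallel SRB staining (560 nm) tracked overt cytotoxicity.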

[5] = read-out: Tumor necrosis factor (Homo sapiens) (UniProt P01375); assay: BSK_LPS_TNFa: BioMAP Diversity Plus: LPS Assay for Tumour Necrosis Factor alpha (TNFa) Biomarker Activity (AID 2283085); conditions: primary human HUVEC with PBMC; actives raise or lower the signal;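 for AC50: TNFa protein level quantified by ELISA in the co-culture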
Method in brief: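 ELISA-based TNFa endpoint in a human endothelial–PBMC co-culture sampled 24 h post-exposure. Curves were fitted in both directions using DMSO as baseline of activity.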

[6] = read-out: Vascular cell adhesion molecule 1 (VCAM1), VCAM1 (gene 7412); assay: BSK_LPS_VCAM1: BioMAP Diversity Plus: LPS Assay for Vascular cell adhesion molecule 1 (VCAM1) Biomarker Activity (AID 2283086); conditions: primary human HUVEC with PBMC; actives raise or lower the signal
Method in brief: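 Measured by ELISA: VCAM-1 in LPS-activated HUVEC/PBMC co-cultures 24 h after treatment. Values reflect bidirectional fitting with DMSO as baseline.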

[7] = read-out: CD38, CD38 (gene 952); assay: BSK_SAg_CD38: BioMAP Diversity Plus: SAg Assay for CD38 Biomarker Activity (AID 2283087); conditions: primary human HUVEC with PBMC; actives raise or lower the signal
Method in brief: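 Measures CD38 on a human endothelial/PBMC co-culture driven by SEB and TSST-1, 24 h after compound exposure, using ELISA with fluorescence detection; DMSO defines baseline for bidirectional curve fitting.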

[8] = read-out: CD40, CD40 (gene 958); assay: BSK_SAg_CD40: BioMAP Diversity Plus: SAg Assay for CD40 Biomarker Activity (AID 2283088); conditions: primary human HUVEC with PBMC; actives raise or lower the signal
Method in brief: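 CD40 is measured by fluorescence ELISA in an endothelial/PBMC primary human co-culture at 24 h post-dose. Fitting is bidirectional, DMSO baseline. Parallel SRB staining (560 nm) flags cytotoxicity.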

[9] = read-out: E-selectin (Homo sapiens) (UniProt P16581); assay: BSK_SAg_Eselectin: BioMAP Diversity Plus: SAg Assay for Eselectin Biomarker Activity (AID 2283091); conditions: primary human HUVEC with PBMC; actives raise or lower the signal
Method in brief: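 Cell-surface E-selectin is read by ELISA at 24 h in the SAg co-culture of HUVEC and PBMC. Curves are fitted in both directions relative to DMSO. Parallel SRB total-protein staining tracks overt toxicity.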

[10] = read-out: Monokine induced gamma interferon (MIG), CXCL9 (gene 4283); assay: BSK_SAg_MIG: BioMAP Diversity Plus: SAg Assay for Monokine induced gamma interferon (MIG) Biomarker Activity (AID 2283092); conditions: primary human HUVEC with PBMC; actives raise or lower the signal
Method in brief: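 ELISA readout of MIG/CXCL9; primary human umbilical vein endothelial cells co-cultured with peripheral blood mononuclear cells; 24 h post-dose; gain/loss fit vs DMSO baseline.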

[11] = BSK_SAg_PBMCCytotoxicity: PBMC Cytotoxicity Assessment in the BioMAP Diversity Plus: SAg Assay (AID 2283093); conditions: primary human HUVEC with PBMC;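 note: PBMC viability measured as Alamar Blue reduction fluorescence at 546/580 nm; fitted both ways against DMSO so a hit may be loss or gain of signal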;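 for AC50: PBMC superantigen activated with SEB plus TSST-1 one hour after compound addition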
Method in brief: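 Alamar Blue reduction (6 h, 546/580 nm) reports PBMC cytotoxicity after 90 h superantigen activation (SEB, TSST-1; 20 ng/mL final each) with 1 h compound pre-treatment. Gain or loss of signal fitted versus DMSO.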

[12] = read-out: Interleukin-8 (IL8), CXCL8 (gene 3576); assay: BSK_SAg_IL8: BioMAP Diversity Plus: SAg Assay for Interleukin-8 (IL8) Biomarker Activity (AID 2283094); conditions: primary human HUVEC with PBMC; actives raise or lower the signal
Method in brief: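 Primary human endothelial cells with PBMC, exposed 24 h; IL-8 determined by ELISA, analysed bidirectionally relative to DMSO.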

[13] = BSK_SAg_Proliferation: Cell Proliferation Assessment in the BioMAP Diversity Plus: SAg Assay (AID 2283095); conditions: primary human HUVEC with PBMC;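 note: relative cell number as total protein by SRB absorbance in sub-confluent culture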
Method in brief: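 A human primary co-culture of umbilical vein endothelium and blood mononuclear cells receives compound; relative cell number is quantified at 96 h by SRB staining and 560 nm absorbance, with DMSO-referenced bidirectional curve fitting.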

[14] = BSK_SAg_SRB: Viability Assessment in the BioMAP Diversity Plus: SAg Assay (AID 2283096); conditions: primary human HUVEC with PBMC;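 note: cells read one day after compound addition; hits may be either gain or loss of signal compared with DMSO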
Method in brief: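 This overt-cytotoxicity endpoint quantifies protein in human endothelial/PBMC co-cultures at 24 h using SRB absorbance (560 nm) after trichloroacetic acid fixation. Values reflect signal change from the DMSO negative control, fitted bidirectionally.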

[15] = read-out: CD69, CD69 (gene 969); assay: BSK_SAg_CD69: BioMAP Diversity Plus: SAg Assay for CD69 Biomarker Activity (AID 2283089); conditions: primary human HUVEC with PBMC; actives raise or lower the signal;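 for AC50: cell surface CD69 protein quantified by ELISA with fluorescence detection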
Method in brief: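 ELISA, fluorescence read-out: CD69 on human umbilical vein endothelial cell + PBMC co-culture, 24 h post-dosing. Gain or loss of signal fitted bidirectionally against DMSO baseline.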

[16] = read-out: Monocyte Chemoattractant Protein-1 (MCP1), CCL2 (gene 6347); assay: BSK_SAg_MCP1: BioMAP Diversity Plus: SAg Assay for Monocyte Chemoattractant Protein-1 (MCP1) Biomarker Activity (AID 2283090); conditions: primary human HUVEC with PBMC; actives raise or lower the signal
Method in brief: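 Values derive from bidirectional fitting of ELISA-measured MCP1 against DMSO controls. Readings were taken 24 h after dosing human vascular endothelial cells co-cultured with peripheral blood mononuclear cells under superantigen stimulation.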

Measured: AC50

Chain of E-selectin (Homo sapiens) (P16581 whole entry, looked up): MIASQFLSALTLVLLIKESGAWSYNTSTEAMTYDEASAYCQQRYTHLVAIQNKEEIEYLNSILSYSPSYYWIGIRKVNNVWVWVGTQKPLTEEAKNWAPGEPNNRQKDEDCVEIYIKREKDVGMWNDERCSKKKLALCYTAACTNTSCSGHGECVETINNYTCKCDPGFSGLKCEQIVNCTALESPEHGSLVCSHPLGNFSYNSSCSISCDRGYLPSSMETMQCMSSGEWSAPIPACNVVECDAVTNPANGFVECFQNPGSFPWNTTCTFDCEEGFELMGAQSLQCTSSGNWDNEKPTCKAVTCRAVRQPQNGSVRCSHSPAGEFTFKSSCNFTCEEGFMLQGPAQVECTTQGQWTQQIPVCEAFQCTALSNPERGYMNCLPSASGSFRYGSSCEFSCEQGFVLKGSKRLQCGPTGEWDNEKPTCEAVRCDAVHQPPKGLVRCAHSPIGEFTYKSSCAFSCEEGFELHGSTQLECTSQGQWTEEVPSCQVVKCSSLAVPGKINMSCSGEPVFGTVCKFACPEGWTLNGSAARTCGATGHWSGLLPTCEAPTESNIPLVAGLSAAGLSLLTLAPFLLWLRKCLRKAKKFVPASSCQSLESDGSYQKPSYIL
Chain of Tumor necrosis factor (Homo sapiens) (P01375 whole entry, looked up): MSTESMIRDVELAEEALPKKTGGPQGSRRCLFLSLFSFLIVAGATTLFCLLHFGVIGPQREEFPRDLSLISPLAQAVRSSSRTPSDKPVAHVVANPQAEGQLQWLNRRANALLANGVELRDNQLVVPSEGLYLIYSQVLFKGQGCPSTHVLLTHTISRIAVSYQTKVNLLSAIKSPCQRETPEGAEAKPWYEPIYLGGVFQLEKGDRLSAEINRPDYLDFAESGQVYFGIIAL

O=C(O)C=C(C(F)(F)F)C(F)(F)F
inactive: [1] | [2] | [3] | [4] | [5] | [7] | [8] | [10] | [11] | [14]
active: [3] 8.27 µM | [6] 10.5 µM and 10.2 µM | [8] 40.3 µM | [9] 26.8 µM and 22.9 µM | [12] 30 µM and 20 µM | [13] 43 µM and 27.2 µM

C=C(C)C(=O)OCCC(F)(F)C(F)(F)C(F)(F)C(F)(F)C(F)(C(F)(F)F)C(F)(F)F
inactive: all assays above

CO[Si](OC)(c1ccccc1)c1ccccc1
active: [11] 33.8 µM | [13] 20 µM
not listed: [15] | [16]
inactive: all other assays above

FC(F)(F)C(F)(F)C(F)(F)C(F)(F)C(F)(F)C(F)(F)CC1CO1 (stereo unspecified)
inactive: all assays above

C=CC(F)(F)C(F)(F)C(F)(F)C(F)(F)C(F)(F)C(F)(F)C(F)(F)C(F)(F)C=C
not listed: [16]
inactive: all other assays above

FC(F)(F)C(F)(F)C(F)(F)CI
not listed: [15]
inactive: all other assays above

CC(CCl)OP(=O)(OC(C)CCl)OC(C)CCl (stereo unspecified)
not listed: [15] | [16]
inactive: all other assays above

COC(=O)CCC(F)(F)C(F)(F)C(F)(F)C(F)(F)F
not listed: [15]
inactive: all other assays above

CCCCCCCOC(=O)c1ccccc1C(=O)OCCCCCCC
active: [11] 3.28 µM
not listed: [15] | [16]
inactive: all other assays above

FC(F)(I)C(F)(F)C(F)(F)C(F)(F)I
active: [9] 44.1 µM | [11] 46.9 µM and 50.1 µM | [12] 30 µM | [13] 54.2 µM and 54.1 µM and 46.5 µM
inactive: [1] | [2] | [3] | [4] | [5] | [6] | [7] | [8] | [9] | [10] | [11] | [12] | [14]

FC1CC(F)(F)C(F)(F)C1(F)F (stereo unspecified)
not listed: [15]
inactive: all other assays above

OCCCC(F)(F)C(F)(F)C(F)(F)C(F)(F)C(F)(F)C(F)(F)C(F)(F)F
inactive: [2]
active: [1] 44.7 µM and 44.2 µM | [3] 46 µM and 47.8 µM | [4] 49.9 µM and 45.5 µM | [5] 48 µM and 25.8 µM | [6] 51.4 µM and 43.6 µM | [7] 47.1 µM and 49.3 µM | [8] 48 µM and 50.1 µM | [9] 44.2 µM and 38.8 µM | [10] 54 µM and 50.8 µM | [11] 14.4 µM and 14.8 µM | [12] 23.3 µM and 50.1 µM | [13] 16.8 µM and 16.3 µM | [14] 51.4 µM and 44.9 µM

O[Si](c1ccccc1)(c1ccccc1)c1ccccc1
inactive: [4] | [5] | [6]
active: [1] 28.9 µM | [2] 11.6 µM | [3] 20 µM | [7] 32.6 µM | [8] 29.6 µM | [15] 31.7 µM | [9] 31 µM | [10] 31.1 µM | [11] 30.5 µM | [12] 20 µM | [13] 32.6 µM | [14] 26.8 µM

C=CC(=O)OCC(F)(F)C(F)(F)C(F)(F)C(F)(F)C(F)(F)C(F)(F)C(F)(F)F
active: [13] 20 µM
inactive: [1] | [2] | [3] | [4] | [5] | [6] | [7] | [8] | [9] | [10] | [11] | [12] | [13] | [14]
